Data: PubChem BioAssay AID588790 (National Center for Advancing Translational Sciences (NCATS), 2011)
Hit rate of the full screen: of about 1,200 compounds, about 85 (7%) were called active. Calls follow the shape of the full dose curve. Many of the other results were omitted from the sample, so actives are more common in it than they were.
For activation in this document: 0% is about no effect.
Potency is read from the fitted curve at half-maximal effect.

What follows are compounds tested against Beta-2 adrenergic receptor (Homo sapiens) (UniProt P07550) (assay: qHTS assay of beta-arrestin-biased ligands of beta2-adrenergic receptor: Hit Validation with GloSensor). Conditions: W9-Glo22F cells, GloSensor cAMP luminescence, beta2AR agonism; series mostly up to 46.1 µM; activation: at the top concentration.
Chain of Beta-2 adrenergic receptor (Homo sapiens) (P07550 whole entry, looked up): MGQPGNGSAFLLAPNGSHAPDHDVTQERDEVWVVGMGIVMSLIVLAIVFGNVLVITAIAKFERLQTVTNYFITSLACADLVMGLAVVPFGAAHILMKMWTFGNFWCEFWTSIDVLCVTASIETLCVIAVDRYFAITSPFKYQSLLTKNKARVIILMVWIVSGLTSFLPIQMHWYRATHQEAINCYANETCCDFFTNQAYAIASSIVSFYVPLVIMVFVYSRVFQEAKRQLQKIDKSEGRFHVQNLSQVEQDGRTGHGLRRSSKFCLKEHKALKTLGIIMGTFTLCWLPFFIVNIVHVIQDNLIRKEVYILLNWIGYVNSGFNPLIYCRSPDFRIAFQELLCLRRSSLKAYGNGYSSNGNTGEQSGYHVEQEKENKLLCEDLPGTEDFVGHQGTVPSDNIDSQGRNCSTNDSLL
From the text: The concept of biased agonism is an emerging concept of molecular pharmacology which proposes that seven transmembrane receptors (7TMRs) or G protein-coupled receptors (GPCRs), exist in multiple signaling conformations and complexes and that ligands (either agonists or antagonists) can induce signaling biased responses for distinct signal transduction cascades.
Furthermore, accumulating evidence over the last decade has drawn attention to a novel function of beta-arrestins as signal transducers that scaffold various signaling molecules upon activation of 7TMRs. […] This beta-arrestin-biased signaling presumably leads to distinct physiological outcomes from those by G protein activation.
Additionally, the active receptor conformations which […] on this beta-arrestin signaling are likely different from those activating G protein signaling
The goal of this screening project is to discover and optimize novel beta-arrestin-biased ligands for beta2-AR signaling. A luminescent cell-based assay for beta2-AR-mediated agonism, known as the Tango assay, has been validated in which ligand binding of a recombinant beta2-AR and subsequent recruitment of a recombinant beta-arrestin lead to the release of the transcriptional activator tTA, which upregulates transcription of a tTA-responsive luciferase gene. […] After compounds were identified in this primary screen, they were tested in a counter screen that used luminescence as measure through the GloSensor reagent.
NIH Molecular Libraries Probe Production Network [MLPCN]
NIH Chemical Genomics Center [NCGC]
PI: Bryan Roth (UNC) and Bob Lefkowitz (Duke)
2 uL of W9-Glo22F cells are dispensed into a white 1536-well plate. They are incubated overnight at 37 deg C at 5% CO2. 23 nL of compounds and controls are pinned into the wells. Then 2 uL of GloSensor is added and the plate is incubated for 10 min at room temperature.The plates are then read on the ViewLux for luminescence.
`COC(=O)C1=C(c2ccc(OCc3ccccc3)cc2)C[C@@H]2CC[C@H]1N2C(=O)NCc1ccc(OC)c(OC)c1` was tested, and the Potency was 4.11 µM (active). `O=c1c2ccccc2nc(/C=C/c2ccc(O)c(O)c2)n1-c1ccccc1` was tested, and the Potency was 32.6 µM (active). In the case of `COC(=O)C1=C(c2ccc(F)cc2F)C[C@@H]2CC[C@H]1N2C(=O)NCCNC(C)=O`, the “activation” value is reported as -2.33% (inactive). In the case of `CNCC(O)c1ccc(OC(=O)C(C)(C)C)c(OC(=O)C(C)(C)C)c1` (stereo not given), the Potency is reported as 0.259 µM (active). For `COC(=O)C1=C(c2ccc(OC)c(OC)c2)C[C@@H]2CC[C@H]1N2C(=O)NCc1cccc2ccccc12`, the “activation” value was 0% (inactive). In the case of `COC(=O)C1=C(c2ccc(OCc3ccccc3)cc2)C[C@@H]2CC[C@H]1N2C(=O)NCc1cccc(OC)c1`, the “activation” value is reported as -1.16% (inactive). For `COC(=O)C1=C(c2ccc(-c3ccccc3)c(F)c2)C[C@@H]2CC[C@H]1N2C(=O)NCc1ccco1`, the “activation” value was -2.33% (inactive). With `O=C1NC(=O)N(Cc2ccccc2)C(=O)/C1=C/C=C/c1ccco1` the “activation” value was -0.857% (inactive). In the case of `COC(=O)C1=C(c2ccc(-c3ccccc3)c(F)c2)C[C@@H]2CC[C@H]1N2C(=O)NCCOc1ccc(OC)cc1`, the “activation” value is reported as -2.33% (inactive). `COc1cccc(OCc2cc(C(=O)N3C[C@H]4C[C@@H](C3)c3cccc(=O)n3C4)no2)c1` was tested, and the “activation” value was 0.306% (inactive). For `COc1cccc(C(=O)C2CCCN(Cc3cccc(C)n3)C2)c1` (stereo not given), the “activation” value was -0.153% (inactive). In the case of `Clc1ccc2c(c1)C(c1ccccc1Cl)=NCc1nnc(N3CCN(CCOc4ccccc4)CC3)n1-2`, the “activation” value is reported as 0.153% (inactive). With `OC12ONC(c3ccccn3)C1N1CCC2CC1` (stereo not given) the “activation” value was 1.16% (inactive). In the case of `COC(=O)C1=C(c2ccc(OCc3ccccc3)cc2)C[C@@H]2CC[C@H]1N2C(=O)NCc1cccc(C(F)(F)F)c1`, the “activation” value is reported as -2.33% (inactive). In the case of `c1cncc(C2Nc3cccc4cccc(c34)N2)c1`, the “activation” value is reported as 0% (inactive).
